{
  "source": "PubChem BioAssay (NCI)",
  "note": "Compounds without any hit were thinned out: in the full panel of roughly 83,000, 20% have a hit.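 How to read the values: 0–100, growth inhibition (40 = 60% inhibited); 0, no net growth; -100 to 0, cell death (-40 = 40% of starting cells died; -100 = all dead).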 Unmarked numbers belong to inactive results. Active and inactive are the calls of the source. Rule for the calls: active = growth percent below 10; inactive = the rest.",
  "data": [
    {"test_system": "MDA-MB-468 breast", "experiment": "NCI-60 one-dose screen, 48 h (100 = growth as untreated, 0 = no growth, -100 = all killed)", "conditions": "10 µM unless noted", "values": [
      {"molecule": "Cc1ccc(Cc2c(C=O)nc(N)[nH]c2=O)c2ccccc12", "growth": "106%"},
      {"molecule": "Cc1ccnc2c(OCc3ccccc3)cccc12", "growth": "34.2%"},
      {"molecule": "O=C(Nc1ccc(-c2nc3cc4ccccc4cc3[nH]2)cc1)c1cccc(Br)c1", "growth": "48.3%"},
      {"molecule": "Cn1c(=O)c2c(nc(Nc3cc(=O)[nH]c(=O)[nH]3)n2Cc2ccccc2)n(C)c1=O", "growth": "84.7%"},
      {"molecule": "COc1cc(OC)c2cc(C(=O)O)c(=O)oc2c1", "growth": "99.9%"},
      {"molecule": "CC(=O)c1ccc(NCn2nc(-c3ccc(Cl)cc3)oc2=S)cc1", "growth": "100%"},
      {"molecule": "O=C(CN1CCOCC1)Nc1ccc(-c2nc3ccccc3s2)cc1", "growth": "-6.69% (active)"},
      {"molecule": "Cc1n[nH]c(C)c1-c1c(C)n[nH]c1C", "growth": "-0.751% (active)"},
      {"molecule": "O=C(CN1CCCCCC1)Nc1nc2ccc(NCc3ccc(Cl)cc3)cc2s1", "growth": "85.2%"},
      {"molecule": "CCC(C)C1NC(=O)c2nc(oc2-c2ccccc2)-c2csc(n2)-c2csc(n2)-c2nc(oc2C)-c2coc(n2)CNC(=O)C(C(C)CC)NC1=O", "note": "(centres undefined)", "growth": "-76.9% (active)"},
      {"molecule": "CCCNCC(=O)Nc1ccc(C(=O)OC(C)(C)CC)cc1", "growth": "102%"},
      {"molecule": "CC(C)C[C@H](C(=O)N[C@H](C(N)=O)C(C)C)N1CC=CCN(OCc2ccccc2)S1(=O)=O", "growth": "105% [2.5 µM]"},
      {"molecule": "C#CCOC(=O)[C@]1(C)CCC[C@]2(C)[C@H]3C[C@H]4C(C(C)C)=C[C@]3(CC[C@H]21)[C@@H]1C(=O)CCC(=O)[C@@H]14", "growth": "78%"},
      {"molecule": "COc1ccc(C(=O)NCCNc2nccc(-c3c(-c4ccc(F)cc4)nc4sccn34)n2)cc1", "growth": "67.5%"}
    ]}
  ]
}
